Assay outcomes deposited in PubChem by National Center for Advancing Translational Sciences (NCATS).
Shown are actives, neighbours in structure and some others; about 19% of the full set was active somewhere.
SW480 rereplic: A quantitative high throughput screen for small molecules that induce DNA re-replication in SW480 colon adenocarcinoma cells | SW480 DNA re-replication, Hoechst DNA content imaging, 48 h | Potency, µM (top dose mostly 46.1 µM), inactives show top-dose re-replication activation, usual class: activators | hit rate 1.8% among 340,000 | AID 624297, 2012; also: potency is read from the fitted curve at half-maximal effect; % of control where 0% means no effect; nearly all actives have a fitted effect of over 55% in size
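First, 250 cells per well were seeded. Next, compound or vehicle (23 nL) was pinned in, plates sat 48 hr at 37 C. Finally Hoechst was added for 40 min before fluorescence scanning.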
BCR signal inh: qHTS Assay to Find Inhibitors of Chronic Active B-Cell Receptor Signaling; ABC-DLBCL IkBa-CBG/CBR reporter, luminescence ratio, 4 h; Potency, µM (titrated, usually from 46.1 µM), inactives show top-dose activity change, negative = inhibition, most hits filed as inhibitors; hit rate 0.05% among 340,000; active = well fitted inhibition curve with a large enough effect in the signal ratio, with a control signal flat, not every such curve was filed as active; inconclusive = small, poorly fitted or top-dose-only effect, or effect the other way, or a change in a side signal; the % refers to the signal ratio;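 also: potency is read from the fitted curve at half-maximal effect; plate controls were basal doxycycline-induced cells for no effect and cells given 10 µM MG132 for full effect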
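Concentration-response series (up to 46 uM) were applied to TMD8 dual-reporter cells for 4 h at 37C with doxycycline. Green/red ratio, after filter-overlap correction, defined %Activity; red signal alone was normalised to basal cells and zero luminescence.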
MCF10A rerep: A quantitative high throughput screen for small molecules that induce DNA re-replication in MCF 10a normal breast cells; MCF 10A DNA re-replication, Hoechst nuclear intensity, 48 h; Potency, µM (top dose mostly 46.1 µM), without a hit: at the top dose activity, positive = re-replication, most hits filed as activators; hit rate 2.9% among 350,000; AID 624296, 2012; also: potency is read from the fitted curve at half-maximal effect; % of control where 0% means no effect; nearly all actives have a fitted effect of over 50% in size
IL1B secr inh: qHTS for Inhibitors of Inflammasome Signaling: IL-1-beta AlphaLISA Primary Screen; THP-1 LPS/ATP IL-1B secretion, AlphaLISA, 16 h; stronger effect = lower value; activity change, % at 57.5 µM; AID 743279, 2014; hit rate 4.7% among 360,000; in the data active = activity change below about -50%; inconclusive = mostly about -30% to -49%; also: % is scaled to controls: 0 for no effect and ±100 for the full control effect
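Secreted IL-1B measured by AlphaLISA bead assay after 16 h compound exposure of THP-1 cells; compounds (final up to 57.5 uM) added 1 h before LPS (250 ng/mL) and ATP (1.25 mM) stimulation; lower signal means less secretion.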
TDP1 cell CPT: qHTS for Inhibitors of human tyrosyl-DNA phosphodiesterase 1 (TDP1): qHTS in cells in presence of CPT; chicken DT40 Tdp1-/-;hTDP1 cells + 20 nM CPT, ATP luminescence, 48 h; Potency, µM (top dose mostly 46.2 µM), inactives show top-dose activity change, negative = growth inhibition, actives largely listed as inhibitors; hit rate 12% among 420,000; AID 686979, 2013; also: potency is read from the fitted curve at half-maximal effect; % is scaled to controls: 0 for no effect and ±100 for the full control effect; nearly all actives have a fitted effect of over 55% in size
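Chicken DT40 Tdp1-/- cells stably complemented with human TDP1 were seeded at 400 cells/well in medium containing 20 nM camptothecin, exposed to pin-transferred compounds, and grown at 37 °C for at least 48 hr. Viability was read as ATP luminescence.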
DT40 TDP1 no CPT: qHTS for Inhibitors of human tyrosyl-DNA phosphodiesterase 1 (TDP1): qHTS in cells in absence of CPT; DT40 Tdp1-/- hTDP1 cells, no CPT, ATP luminescence, 48 h; Potency, µM (titrated, usually from 46.2 µM), without a hit: at the highest dose activity change, negative = growth inhibition, actives largely listed as inhibitors; hit rate 15% among 420,000; also: potency is read from the fitted curve at half-maximal effect; % is scaled to controls: 0 for no effect and ±100 for the full control effect; nearly all actives have a fitted effect of over 55% in size
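Compound effects on proliferation are scored in DT40 Tdp1-/-;hTDP1 cells in the absence of CPT. ATP levels (CellTiter-Glo luminescence) are recorded after a ≥48 hr, 37 °C incubation.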
Numbers without * were called inactive; i = inactive; ? = inconclusive; . = not tested or not shown; [ ] = remark or other dose. Unless noted, calls follow the shape of the dose curve; as a rule, active = well fitted curve in the direction sought with a large enough effect; inconclusive = small, poorly fitted or top-dose-only effect, or another doubt; inactive = no such curve, though single readings can be large; an effect the other way counts as inactive or inconclusive.

SMILES | SW480 rereplic | BCR signal inh | MCF10A rerep | IL1B secr inh | TDP1 cell CPT | DT40 TDP1 no CPT
COc1ccc(OC)c2c1sc(=NC(=O)C(C)(C)C)n2C | -4.4% | ? | 10.3% | 3.4 | 20.6µM* | ?
CC(C)c1onc(C(=O)NC2CCCCC2)c1[N+](=O)[O-] | ? | -0.9% | 17.3% | 18.7 | 20.6µM* | 20.6µM*
N#C/C(=C\c1cn(Cc2ccccc2F)c2ccccc12)C(=O)NCc1ccco1 | 29.7% | ? | 18.4µM* | -1.8 | -20.0% | -16.8%
O=C(CN1CCOCC1)Nc1ncc(Cc2cccc(Cl)c2)s1 | 8.2µM* | -0.7% | ? | 0.0 | -10.9% | ?
COc1cc(/C=C/C(=O)OCC(=O)c2ccc(OC(F)F)cc2)ccc1O | 5.9% | 2.9% | ? | -23.4 | ? | 14.6µM*
C/C(=N/NC(=O)c1cc(C)[nH]n1)c1ccncc1 | 2.7% | ? | 8.4% | 4.2 | -10.6% | -2.5%
CCCOc1ccc(C2C(=O)N(C3CCC(C)CC3)CC(=O)N2CCc2ccccc2)cc1OC (configuration not stated) | . | 2.3% | . | . | ? | ?
CC(Sc1nncn1C)C(=O)Nc1ccc2ccccc2c1 (configuration not stated) | ? | 16.0% | 5.1% | -16.5 | -3.1% | -9.6%
CC(=O)Nc1ccc2nc(NC(=O)CCc3ccccc3)sc2c1 | -17.6% | 4.4% | -4.3% | 0.0 | ? | ?
Cc1nn(C)cc1NC(=O)CCSc1nc(-c2ccco2)cc(C(F)(F)F)n1 | -6.1% | ? | ? | 0.8 | -20.8% | ?
Cn1nc(C(=O)N2CCN(c3ccccc3)CC2)c2c1-c1ccccc1SC2 | . | . | . | . | -4.8% | 8.9%
N#C/C(=C(/O)c1ccc(Cl)cc1)c1nc2ccccc2[nH]1 | 7.0% | ? | -2.9% | -1.0 | -1.9% | 11.6%
O=P(c1ccccc1)(c1ccccc1)c1ccccc1C(Br)Br | . | . | . | -24.9 | -41.7% | ?
CCOc1ccc(-c2cn(-c3ccccc3OC)c(=S)[nH]2)cc1 | ? | -11.1% | ? | 20.1 | ? | 18.4µM*
Cn1nc(-c2ccncc2)nc2c(=O)n(C)c(=O)nc1-2 | . | . | . | . | 0.316µM* | 0.355µM*
O=C(NC1CCCCCC1)c1c(O)nc2sccn2c1=O | 6.4% | ? | -3.2% | 20.4 | 16.4µM* | 14.6µM*
CC(=O)c1ccc(Nc2cc(C)nc3ccc(C)cc23)cc1 | ? | 0.8% | ? | -104.4* | ? | ?
COC(=O)C1=C(C)NC(=S)N(C(C)=O)C1c1ccc(OC)c(OC)c1 (configuration not stated) | -22.9% | 4.5% | ? | 0.0 | -7.6% | -1.8%
COc1cc(/C=C2\SC(N3CCCCC3)=NC2=O)cc(OC)c1OC | 12.9% | ? | 15.8% | ? | 20.6µM* | 11.6µM*
Cc1onc(-c2ccccc2Cl)c1C(=O)OCn1nnc2ccccc2c1=O | 0.9% | ? | -8.4% | ? | 18.4µM* | 15.8µM*
Cc1nn(-c2ccccc2)c(Cl)c1/C=N/NC(=O)CNC(=O)c1ccccc1Cl | ? | -0.3% | ? | 1.9 | 20.6µM* | ?
CCCOC(=O)C(C)n1cnc2scc(-c3ccc(C)cc3)c2c1=O (configuration not stated) | 19.8% | 2.1% | ? | -7.9 | ? | -0.1%
CCCNC(=O)C1(C)CCCN(Cc2cccc(C#N)c2)C1 (configuration not stated) | . | . | . | -14.2 | 18.4µM* | 20.6µM*
Cc1cc2ncn(S(=O)(=O)c3ccc(S(N)(=O)=O)cc3)c2cc1C | 0.8% | . | -1.9% | 16.5 | -12.6% | -36.1%
CN(CCc1ccccc1)C(=O)c1cccc(NC(=O)Cc2cccc(NC(=O)C3CCN(C(=O)c4ccccc4)CC3)c2)c1 | 20.1%[9.22 µM] | . | -6.5% | -5.4 | ? | ?
SMILES | SW480 rereplic | BCR signal inh | MCF10A rerep | IL1B secr inh | TDP1 cell CPT | DT40 TDP1 no CPT
CN(C)S(=O)(=O)c1cccc(NC(=S)NN=C(Cc2ccccc2)Cc2ccccc2)c1 | -2.4% | -6.9% | 0.9% | 12.9 | 5.8µM* | 5.17µM*
C=CCn1c(SCC(=O)N(C)C)nc2sc3c(c2c1=O)CCC3 | -7.3% | -4.2% | 19.1% | 30.6 | ? | ?
O=c1[nH]c(N/N=C/c2ccc(O)cc2)nc2ccccc12 | 0.3% | ? | 9.0% | 63.2 | 25.9µM* | 23.1µM*
COc1ccc(/C=C/C(=O)NC(=S)NNC(=O)c2ccco2)cc1 | ? | -4.0% | ? | 95.7 | 14.6µM* | 20.6µM*
COc1ccc(-c2cc(C(=O)N3CCN(S(=O)(=O)c4ccc(C)cc4)CC3)[nH]n2)cc1 | 7.3% | 3.9% | 3.2% | -20.0 | ? | ?
COc1ccccc1N1CCN(C(=O)c2ccc(Cn3c(=S)[nH]c4cc5c(cc4c3=O)OCO5)cc2)CC1 | -2.7% | 0.1% | 0.1% | 19.0 | ? | ?
COc1ccc2c(c1)CC/C(=C\Nc1ccc3c(c1)OCO3)C2=O | -2.5% | ? | 2.0% | -87.1* | 14.6µM* | ?
Nc1ccccc1C(=O)NNc1ncc(C(F)(F)F)cc1Cl | 5.8µM* | -20.8% | 14.6µM* | -3.3 | -11.5% | 18.2%
Cc1cccn2c(=O)c3cc(C(=O)NC4CCCC4)sc3nc12 | -8.7% | ? | -17.9% | -12.6 | ? | ?
O=C(CNC(=O)Cc1ccccc1)NCC(=O)OCC(=O)c1cccc2ccccc12 | -10.7% | ? | 237.1%[0.0737 µM] | 10.5 | ? | 17.8µM*
Cc1ccc(NC(=O)CC2Nc3ccccc3NC2=O)cc1C (configuration not stated) | . | . | . | . | -22.7% | -8.2%
CCOC(=O)C1=C(CC)Nc2ccccc2N=C1NC(=O)c1ccc(OC)c(S(=O)(=O)N2CCOCC2)c1 | 0.3% | . | 2.1% | -13.9 | ? | ?
COc1ccc(/C=C/C(=O)NC(=S)NNC(=O)c2ccco2)cc1OC | -1.5% | 1.6% | -2.7% | 8.6 | ? | 23.1µM*
CS(=O)(=O)N(Cc1ccccc1)c1ccc(C(=O)Nc2ccc(Cl)cc2)cc1 | . | . | . | . | ? | 5.8µM*
COc1ccc(N/C=C2\CCc3ccccc3C2=O)cc1 | ? | ? | ? | 1.3 | ? | ?
